For test [1], the target named is Protein kinase C gamma type (Homo sapiens) (UniProt P05129). To be noted: at 1 µM.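 Note: each value is an averaged percent inhibition of the enzyme.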
In test [2] the target is T1, Protein kinase C iota type (Homo sapiens) (UniProt P41743).
T1 sequence (whole entry): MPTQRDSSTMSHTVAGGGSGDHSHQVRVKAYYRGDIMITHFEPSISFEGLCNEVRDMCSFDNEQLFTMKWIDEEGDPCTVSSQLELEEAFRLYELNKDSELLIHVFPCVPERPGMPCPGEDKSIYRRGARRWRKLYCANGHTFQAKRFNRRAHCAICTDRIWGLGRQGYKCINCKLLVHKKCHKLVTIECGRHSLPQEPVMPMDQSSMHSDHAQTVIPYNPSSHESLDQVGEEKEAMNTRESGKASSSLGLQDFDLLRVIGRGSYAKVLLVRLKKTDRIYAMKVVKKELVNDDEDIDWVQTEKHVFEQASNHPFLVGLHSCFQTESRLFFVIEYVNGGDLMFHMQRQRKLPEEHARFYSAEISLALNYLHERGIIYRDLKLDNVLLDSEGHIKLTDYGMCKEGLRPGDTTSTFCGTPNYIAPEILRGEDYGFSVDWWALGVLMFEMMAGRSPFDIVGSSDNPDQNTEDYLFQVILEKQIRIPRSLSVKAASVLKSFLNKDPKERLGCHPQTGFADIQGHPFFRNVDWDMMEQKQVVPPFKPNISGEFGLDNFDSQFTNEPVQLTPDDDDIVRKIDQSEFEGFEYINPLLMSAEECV
To be noted: at 0.1 µM.

The target in test [3] is T1, Protein kinase C iota type (Homo sapiens). To be noted: at 1 µM.
The target of test [4] is Protein kinase C theta type (Homo sapiens) (UniProt Q04759). To be noted: at 0.1 µM.
Sequence of Protein kinase C theta type (Homo sapiens) (Q04759 whole entry, looked up): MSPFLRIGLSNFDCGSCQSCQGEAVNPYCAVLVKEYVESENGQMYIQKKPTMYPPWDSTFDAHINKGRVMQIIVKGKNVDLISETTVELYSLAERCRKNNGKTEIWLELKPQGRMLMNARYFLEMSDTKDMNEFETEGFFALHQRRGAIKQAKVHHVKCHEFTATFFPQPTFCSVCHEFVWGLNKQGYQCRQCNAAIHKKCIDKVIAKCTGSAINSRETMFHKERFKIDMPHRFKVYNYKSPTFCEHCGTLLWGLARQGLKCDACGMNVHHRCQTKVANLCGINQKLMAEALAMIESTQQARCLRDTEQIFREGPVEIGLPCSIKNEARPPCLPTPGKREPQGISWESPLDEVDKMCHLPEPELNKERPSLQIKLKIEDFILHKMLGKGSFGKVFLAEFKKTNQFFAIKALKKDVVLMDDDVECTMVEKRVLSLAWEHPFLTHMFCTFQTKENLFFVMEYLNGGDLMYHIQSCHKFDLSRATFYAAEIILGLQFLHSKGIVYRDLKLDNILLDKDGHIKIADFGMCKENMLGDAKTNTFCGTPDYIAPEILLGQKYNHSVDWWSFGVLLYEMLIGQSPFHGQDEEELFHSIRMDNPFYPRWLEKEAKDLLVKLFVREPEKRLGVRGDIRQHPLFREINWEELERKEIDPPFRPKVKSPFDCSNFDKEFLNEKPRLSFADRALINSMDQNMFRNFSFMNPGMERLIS
The target is the same in test [5]. As to conditions: at 1 µM.
Test [6] has as its target Protein kinase C beta type (Homo sapiens) (UniProt P05771). To be noted: at 0.1 µM.
Test [7] shares this target. As to conditions: at 1 µM.
For test [8], the target named is T2, Serine/threonine-protein kinase D1 (Homo sapiens) (UniProt Q15139).
T2 sequence (whole entry): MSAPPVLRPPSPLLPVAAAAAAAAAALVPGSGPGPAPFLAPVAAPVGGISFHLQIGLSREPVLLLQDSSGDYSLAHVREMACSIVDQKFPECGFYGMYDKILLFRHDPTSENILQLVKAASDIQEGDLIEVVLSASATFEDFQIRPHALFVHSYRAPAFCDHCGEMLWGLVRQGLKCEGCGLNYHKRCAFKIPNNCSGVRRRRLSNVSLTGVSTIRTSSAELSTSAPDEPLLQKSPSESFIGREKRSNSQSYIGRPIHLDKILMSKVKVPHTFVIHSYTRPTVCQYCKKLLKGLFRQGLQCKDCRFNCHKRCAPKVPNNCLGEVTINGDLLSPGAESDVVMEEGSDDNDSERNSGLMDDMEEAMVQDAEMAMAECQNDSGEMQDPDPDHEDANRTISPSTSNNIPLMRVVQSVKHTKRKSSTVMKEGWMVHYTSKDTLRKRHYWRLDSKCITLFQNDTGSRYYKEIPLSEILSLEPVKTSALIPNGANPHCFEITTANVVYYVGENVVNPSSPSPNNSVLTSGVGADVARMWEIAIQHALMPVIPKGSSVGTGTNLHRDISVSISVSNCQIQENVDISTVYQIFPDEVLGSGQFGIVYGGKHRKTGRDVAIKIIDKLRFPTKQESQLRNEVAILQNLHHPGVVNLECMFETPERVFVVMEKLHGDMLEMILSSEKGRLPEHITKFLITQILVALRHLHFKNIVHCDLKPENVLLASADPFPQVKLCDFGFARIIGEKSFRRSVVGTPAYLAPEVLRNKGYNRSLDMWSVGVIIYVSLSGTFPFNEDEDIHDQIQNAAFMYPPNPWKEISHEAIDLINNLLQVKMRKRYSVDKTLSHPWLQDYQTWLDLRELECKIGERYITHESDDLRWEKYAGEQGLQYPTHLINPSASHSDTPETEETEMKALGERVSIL
As to conditions: at 0.1 µM.

Test [9] addresses T2, Serine/threonine-protein kinase D1 (Homo sapiens). To be noted: at 1 µM.
Test [10] concerns the target T3, Serine/threonine-protein kinase D2 (Homo sapiens) (UniProt Q9BZL6).
T3 sequence (whole entry): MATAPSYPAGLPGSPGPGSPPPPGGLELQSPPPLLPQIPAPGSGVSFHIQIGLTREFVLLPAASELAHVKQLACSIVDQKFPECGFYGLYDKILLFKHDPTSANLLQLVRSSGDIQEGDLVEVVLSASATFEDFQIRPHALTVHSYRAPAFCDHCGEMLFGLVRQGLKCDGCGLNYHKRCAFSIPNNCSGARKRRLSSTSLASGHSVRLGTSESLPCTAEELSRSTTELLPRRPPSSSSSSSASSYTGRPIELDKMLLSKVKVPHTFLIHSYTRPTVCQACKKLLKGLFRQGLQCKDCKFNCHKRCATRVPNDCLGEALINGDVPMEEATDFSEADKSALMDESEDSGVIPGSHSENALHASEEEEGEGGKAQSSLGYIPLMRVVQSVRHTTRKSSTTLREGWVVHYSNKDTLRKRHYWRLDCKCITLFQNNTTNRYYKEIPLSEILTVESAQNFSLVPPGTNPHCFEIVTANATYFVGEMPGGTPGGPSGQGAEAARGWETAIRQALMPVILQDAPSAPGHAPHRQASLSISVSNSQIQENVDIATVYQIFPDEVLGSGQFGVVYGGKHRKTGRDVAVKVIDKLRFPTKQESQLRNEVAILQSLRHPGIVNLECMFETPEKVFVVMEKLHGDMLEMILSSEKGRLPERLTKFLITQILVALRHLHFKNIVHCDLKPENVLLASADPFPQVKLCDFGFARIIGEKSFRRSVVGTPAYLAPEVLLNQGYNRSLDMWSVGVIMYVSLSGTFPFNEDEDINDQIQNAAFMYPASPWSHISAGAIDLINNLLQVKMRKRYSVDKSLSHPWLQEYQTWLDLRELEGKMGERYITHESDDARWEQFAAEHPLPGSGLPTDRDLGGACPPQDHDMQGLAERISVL
As to conditions: at 0.1 µM.

Test [11] has as its target T3, Serine/threonine-protein kinase D2 (Homo sapiens). To be noted: at 1 µM.
Test [12] concerns the target T4, Serine/threonine-protein kinase D3 (Homo sapiens) (UniProt O94806).
T4 sequence (whole entry): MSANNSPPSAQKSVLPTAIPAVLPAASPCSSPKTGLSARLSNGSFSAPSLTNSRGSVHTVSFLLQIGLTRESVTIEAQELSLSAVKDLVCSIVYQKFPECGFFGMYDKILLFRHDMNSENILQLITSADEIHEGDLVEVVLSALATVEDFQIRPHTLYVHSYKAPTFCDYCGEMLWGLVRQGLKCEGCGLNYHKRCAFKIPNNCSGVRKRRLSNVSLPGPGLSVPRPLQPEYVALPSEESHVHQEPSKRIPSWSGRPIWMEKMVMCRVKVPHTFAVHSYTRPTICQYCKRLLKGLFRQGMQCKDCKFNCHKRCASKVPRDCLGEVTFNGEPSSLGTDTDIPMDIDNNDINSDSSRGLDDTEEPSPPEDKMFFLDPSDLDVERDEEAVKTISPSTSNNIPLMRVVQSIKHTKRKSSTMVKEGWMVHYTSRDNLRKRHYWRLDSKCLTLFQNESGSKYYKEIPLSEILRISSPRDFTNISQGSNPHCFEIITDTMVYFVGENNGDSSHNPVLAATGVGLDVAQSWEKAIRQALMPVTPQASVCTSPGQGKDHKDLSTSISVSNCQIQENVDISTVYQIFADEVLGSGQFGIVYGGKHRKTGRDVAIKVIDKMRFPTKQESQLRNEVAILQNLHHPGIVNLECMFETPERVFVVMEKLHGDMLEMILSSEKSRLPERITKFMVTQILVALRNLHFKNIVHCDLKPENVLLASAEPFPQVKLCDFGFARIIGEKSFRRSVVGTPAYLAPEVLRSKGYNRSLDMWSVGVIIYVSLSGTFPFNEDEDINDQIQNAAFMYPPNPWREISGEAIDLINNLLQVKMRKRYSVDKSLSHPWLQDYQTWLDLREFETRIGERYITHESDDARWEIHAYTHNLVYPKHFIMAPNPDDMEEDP
As to conditions: at 0.1 µM.

Test [13] has as its target T4, Serine/threonine-protein kinase D3 (Homo sapiens). To be noted: at 1 µM.
The target in test [14] is T5, cGMP-dependent protein kinase 1 (Homo sapiens) (UniProt Q13976).
T5 sequence (whole entry): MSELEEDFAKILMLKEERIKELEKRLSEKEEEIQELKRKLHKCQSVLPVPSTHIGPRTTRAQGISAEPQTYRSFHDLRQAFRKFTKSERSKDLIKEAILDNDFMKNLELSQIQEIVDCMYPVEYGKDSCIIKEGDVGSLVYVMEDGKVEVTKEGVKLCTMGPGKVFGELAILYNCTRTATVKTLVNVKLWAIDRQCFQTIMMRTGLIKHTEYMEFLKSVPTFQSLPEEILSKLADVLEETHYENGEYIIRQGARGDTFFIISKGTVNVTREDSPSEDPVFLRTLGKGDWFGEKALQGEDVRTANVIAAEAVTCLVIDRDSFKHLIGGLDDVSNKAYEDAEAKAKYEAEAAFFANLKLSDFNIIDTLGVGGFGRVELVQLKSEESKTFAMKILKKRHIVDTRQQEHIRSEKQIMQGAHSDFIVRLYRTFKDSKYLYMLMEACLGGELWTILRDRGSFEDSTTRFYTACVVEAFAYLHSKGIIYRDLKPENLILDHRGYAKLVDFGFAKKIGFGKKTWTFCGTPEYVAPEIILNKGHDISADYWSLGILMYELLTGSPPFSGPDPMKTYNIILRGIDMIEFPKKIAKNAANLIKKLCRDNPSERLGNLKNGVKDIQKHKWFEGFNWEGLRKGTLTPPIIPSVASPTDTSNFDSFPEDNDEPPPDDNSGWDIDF
To be noted: at 0.1 µM.

Test [15] has as its target T5, cGMP-dependent protein kinase 1 (Homo sapiens). To be noted: at 1 µM.
For test [16], the target named is T6, cGMP-dependent protein kinase 2 (Homo sapiens) (UniProt Q13237).
T6 sequence (whole entry): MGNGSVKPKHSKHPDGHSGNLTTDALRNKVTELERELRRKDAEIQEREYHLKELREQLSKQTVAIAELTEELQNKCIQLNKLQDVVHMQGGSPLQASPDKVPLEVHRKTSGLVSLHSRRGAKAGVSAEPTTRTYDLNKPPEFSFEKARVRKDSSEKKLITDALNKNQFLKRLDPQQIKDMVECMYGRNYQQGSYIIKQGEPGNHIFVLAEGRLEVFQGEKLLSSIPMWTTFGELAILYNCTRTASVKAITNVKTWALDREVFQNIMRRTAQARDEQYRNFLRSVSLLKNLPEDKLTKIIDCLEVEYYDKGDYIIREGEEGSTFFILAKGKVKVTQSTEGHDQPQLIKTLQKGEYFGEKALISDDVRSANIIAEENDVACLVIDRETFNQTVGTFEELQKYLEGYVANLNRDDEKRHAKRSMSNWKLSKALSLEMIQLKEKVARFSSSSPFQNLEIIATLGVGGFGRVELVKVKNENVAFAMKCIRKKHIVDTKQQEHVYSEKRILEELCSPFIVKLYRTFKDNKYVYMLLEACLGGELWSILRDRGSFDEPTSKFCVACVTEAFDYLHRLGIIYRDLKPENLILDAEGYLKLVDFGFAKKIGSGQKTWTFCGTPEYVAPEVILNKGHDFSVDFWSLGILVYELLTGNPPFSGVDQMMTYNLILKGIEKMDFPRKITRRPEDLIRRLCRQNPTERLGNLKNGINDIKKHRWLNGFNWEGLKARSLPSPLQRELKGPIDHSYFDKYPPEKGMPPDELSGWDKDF
As to conditions: at 0.1 µM.

In test [17] the target is T6, cGMP-dependent protein kinase 2 (Homo sapiens). To be noted: at 1 µM.
For test [18], the target named is T7, cAMP-dependent protein kinase catalytic subunit PRKX (Homo sapiens) (UniProt P51817).
T7 sequence (whole entry): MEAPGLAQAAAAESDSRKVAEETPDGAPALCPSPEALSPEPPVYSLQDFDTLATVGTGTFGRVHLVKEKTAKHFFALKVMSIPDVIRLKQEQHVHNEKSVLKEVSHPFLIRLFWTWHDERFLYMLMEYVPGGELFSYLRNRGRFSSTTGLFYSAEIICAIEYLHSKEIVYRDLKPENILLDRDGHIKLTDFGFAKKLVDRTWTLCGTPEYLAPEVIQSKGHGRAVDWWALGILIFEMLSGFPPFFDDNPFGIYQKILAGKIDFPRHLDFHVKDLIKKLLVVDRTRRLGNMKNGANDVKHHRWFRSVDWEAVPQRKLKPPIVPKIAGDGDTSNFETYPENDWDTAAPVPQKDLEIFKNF
To be noted: at 0.1 µM.

The target in test [19] is T7, cAMP-dependent protein kinase catalytic subunit PRKX (Homo sapiens). As to conditions: at 1 µM.
In test [20] the target is Rho-associated protein kinase 1 (Homo sapiens) (UniProt Q13464). To be noted: at 0.1 µM.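 Note: values are mean percent inhibition of ROCK1.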
Sequence of Rho-associated protein kinase 1 (Homo sapiens) (Q13464 2-1354 limits assumed): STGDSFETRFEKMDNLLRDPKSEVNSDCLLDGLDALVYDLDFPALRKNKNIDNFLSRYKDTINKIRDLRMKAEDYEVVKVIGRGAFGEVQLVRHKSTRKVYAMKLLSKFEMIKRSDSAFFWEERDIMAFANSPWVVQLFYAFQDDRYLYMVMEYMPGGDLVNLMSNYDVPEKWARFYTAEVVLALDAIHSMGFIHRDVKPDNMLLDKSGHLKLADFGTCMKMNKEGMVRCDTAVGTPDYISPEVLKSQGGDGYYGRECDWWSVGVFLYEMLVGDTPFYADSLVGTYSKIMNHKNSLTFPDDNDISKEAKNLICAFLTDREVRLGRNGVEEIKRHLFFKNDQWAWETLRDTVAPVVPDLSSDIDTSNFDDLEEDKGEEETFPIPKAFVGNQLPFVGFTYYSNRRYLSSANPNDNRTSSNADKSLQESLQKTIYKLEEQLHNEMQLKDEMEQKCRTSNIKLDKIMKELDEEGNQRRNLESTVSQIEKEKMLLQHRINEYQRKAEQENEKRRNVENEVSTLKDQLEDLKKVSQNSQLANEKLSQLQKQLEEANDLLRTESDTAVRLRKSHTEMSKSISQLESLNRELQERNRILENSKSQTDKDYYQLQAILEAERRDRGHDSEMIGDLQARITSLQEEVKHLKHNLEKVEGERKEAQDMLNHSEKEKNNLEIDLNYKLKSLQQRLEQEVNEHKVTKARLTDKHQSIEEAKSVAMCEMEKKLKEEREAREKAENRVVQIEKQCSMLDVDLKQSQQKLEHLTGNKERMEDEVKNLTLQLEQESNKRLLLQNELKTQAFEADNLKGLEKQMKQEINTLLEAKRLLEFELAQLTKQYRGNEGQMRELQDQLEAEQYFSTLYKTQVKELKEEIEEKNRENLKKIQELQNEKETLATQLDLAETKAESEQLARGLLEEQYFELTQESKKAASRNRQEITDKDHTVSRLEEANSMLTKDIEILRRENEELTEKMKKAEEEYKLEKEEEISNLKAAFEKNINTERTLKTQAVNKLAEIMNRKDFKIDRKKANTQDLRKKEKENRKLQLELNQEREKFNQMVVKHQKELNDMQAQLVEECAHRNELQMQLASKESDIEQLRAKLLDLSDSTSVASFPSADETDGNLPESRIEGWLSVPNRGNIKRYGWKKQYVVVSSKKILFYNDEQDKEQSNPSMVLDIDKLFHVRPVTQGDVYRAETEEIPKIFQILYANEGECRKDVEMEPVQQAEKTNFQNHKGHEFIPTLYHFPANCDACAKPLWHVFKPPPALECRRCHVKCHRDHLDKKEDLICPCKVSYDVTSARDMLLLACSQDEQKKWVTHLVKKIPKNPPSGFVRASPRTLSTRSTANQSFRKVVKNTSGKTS

As a reminder, the inhibition is the percentage by which the read-out fell short of the control. Read a high inhibition as strong suppression.

Sequence of Protein kinase C beta type (Homo sapiens) (P05771 2-671 limits assumed): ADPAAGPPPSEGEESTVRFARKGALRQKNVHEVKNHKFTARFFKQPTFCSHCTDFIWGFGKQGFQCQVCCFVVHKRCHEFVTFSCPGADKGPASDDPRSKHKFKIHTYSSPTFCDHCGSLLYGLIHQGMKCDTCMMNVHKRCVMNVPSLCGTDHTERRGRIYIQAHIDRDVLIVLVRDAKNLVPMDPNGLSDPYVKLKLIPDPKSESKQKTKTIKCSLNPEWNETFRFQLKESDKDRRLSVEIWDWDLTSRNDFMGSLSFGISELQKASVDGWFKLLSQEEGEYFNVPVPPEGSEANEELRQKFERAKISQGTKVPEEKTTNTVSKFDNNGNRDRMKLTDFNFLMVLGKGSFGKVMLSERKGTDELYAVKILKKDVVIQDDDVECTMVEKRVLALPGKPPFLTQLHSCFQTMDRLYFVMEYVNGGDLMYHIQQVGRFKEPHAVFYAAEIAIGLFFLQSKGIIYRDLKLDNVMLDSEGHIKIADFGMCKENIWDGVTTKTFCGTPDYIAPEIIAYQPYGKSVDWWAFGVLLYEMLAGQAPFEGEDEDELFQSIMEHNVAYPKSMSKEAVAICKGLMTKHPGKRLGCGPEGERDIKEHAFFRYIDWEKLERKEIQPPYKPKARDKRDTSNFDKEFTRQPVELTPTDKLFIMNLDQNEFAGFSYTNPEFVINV

Consider `O=C1Nc2ccc(I)cc2C1=Cc1cc(Br)c(O)c(Br)c1`, for which the inhibition in [1] is 2.63%; in [2], 0.72%; in test [3], 1.75%; in test [4], 1.74%; in test [5], 2.5%; in [6], 0.99%. Besides, the inhibition in [7] was 1.87%; in [8], 3.52%; in [9] it was 4.76%; in [10], 2.97%; in test [11], 1.24%; in test [12] it was 3.73%. Also, the inhibition in test [13] worked out at 3.16%; in [14], 3.82%; in [15], 5.76%; in [16] it was 2.47%; in test [17], 6.45%; in test [18], 0.49%. The inhibition turned out to be 2.04% in test [19] and 2.76% in [20].

The record behind these values is ChEMBL document CHEMBL1961873, “Compounds: GSK PKIS; Assays: Nanosyn kinase panel” (2012).
